Data on 24 compounds can be found in PubChem BioAssay (EPA / NIEHS).

Structures are written as SMILES. Calls of active or inactive are those of the source. How the source made its calls: active means hit-call score of the fitted dose curve at least 0.9, where 1 is the maximum; inactive means score below 0.9.

The assay in a line: CCTE_Shafer_MEA_dev_firing_rate_mean: CCTE's Neural Network Formation Assay for Mean Firing Rate, Shafer Lab (AID 2284031).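 On AC50: curve fitted for loss of firing so AC50 reflects decreased mean firing rate.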 As to the method: CCTE_Shafer_MEA_dev assay is conducted using Axion Biosystems 48 well microelectrode array (MEA) plates and Maestro recording system. Each well of the MEA plate contains a grid of 16 microelectrodes embedded in the culture surface. Electrically active cells, such as neurons, can be cultured over the electrodes, and electrical activity in these cells can be recorded extracellularly. The spontaneous firing of neurons is captured from each electrode on a microsecond timescale providing both temporally and spatially precise data. […] The CCTE_Shafer_MEA_dev assay uses primary cultures of rat cortical neurons. Recordings are made on days post-plating 5, 7, 9 and 12. As these cultures mature over time, neural networks develop functional activity and form cohesive networks in which electrical activity can be highly coordinated. CCTE_Shafer_MEA_dev_firing_rate_mean is 1 of 19 assay components of the CCTE_Shafer_MEA_dev assay. It measures the frequency of spikes (action potential firings) as the total number of spikes divided by the length of the recording in a microelectrode array (MEA) using Axion Biosystems Maestro 768 channel amplifier with the AxIS adaptive spike detector. The firing rate is averaged across the active electrodes to report a well-mean value. To collapse across multiple recordings made on days post-plating 5, 7, 9 and 12, the trapezoidal area-under-the-curve of the component is calculated.Data from the assay component CCTE_Shafer_MEA_dev_firing_rate_mean was analyzed into 1 assay endpoint. This assay endpoint, CCTE_Shafer_MEA_dev_firing_rate_mean, was analyzed in the negative analysis fitting direction relative to DMSO as the negative control and baseline of activity. Using a type of functional reporter, gain or loss-of-signal activity can be used to understand electrical activity.
On the day prior to culture, each well was coated thoroughly with 150 uL of 0.05% polyethyleneimine (PEI, Sigma Cat P3143) in 50 mM HEPES (Sigma Cat H7523) at a pH of 8. The plate was incubated at 37C for one hour. PEI was rinsed out with 500 uL of sterile water three times. Plates were stored at 4C until the day of culture. This culture was plated at a seeding density of 1.5 x 10^5 cells/well on a 48-well MEA plate, prepared as described above. Cells were administered via a 25 uL media/laminin ([…]; Sigma Cat L2020-1MG) drop directly onto the microelectrode array, as adding the cells with the laminin results in better attachment than pre-coating with laminin. After 2 hours, an additional 475 uL of cortical media was added and the cells returned to the incubator. Exposure starts at day 0 of plating and is continued over twelve days of network development until the experiment is terminated. Cells are fed with fresh medium on DIV 5 and 9, following the recordings on those days. The entire volume of media in the well is exchanged and any vehicle or compound treatment is renewed. Complete details are found in OP-NHEERL/ISTD/SBB/TJS/2015-03-r0 (available on request, email shafer.tim@epa.gov). Measurement of the electrical activity is non-invasive, and recordings can be made from the same plate over multiple different days of the culture. In cortical neurons, this allows for the measurement of extracellular action potentials over the period during which networks form in the MEA plate.
In the case of `C=CC(=O)OCC(F)(F)C(F)F`, the result was inactive.
On the same count and under the same terms, to `CCCCC(CC)COP(=O)(Oc1ccccc1)Oc1ccccc1` (centres undefined) belongs “inactive”; to `OCC(F)(F)OC(F)(F)C(F)(F)OC(F)(F)CO`, “inactive”.
In the case of `CC(O)C(F)(F)C(F)(F)F` (centres undefined), the outcome was inactive.
On the same count and under the same terms, to `O=C(O)C(F)(OC(F)(F)C(F)(F)C(F)(F)F)C(F)(F)F` (centres undefined) belongs “inactive”; to `CCC1(c2ccccc2)C(=O)N=C(O)NC1=O` (centres undefined), “inactive”.
Take `CCOP(=S)(OCC)SCSCC`: the result was inactive.
The same measure, in the same setting: next, `O=P1(N(CCCl)CCCl)NCCCO1` (centres undefined): “inactive”; `O=C(O)C(F)(F)OC(F)(F)C(F)(F)OC(F)(F)F`: “inactive”.
The same measure, in the same setting: to `CCCCC(CC)COC(=O)c1c(Br)c(Br)c(Br)c(Br)c1C(=O)OCC(CC)CCCC` (centres undefined) belongs “inactive”.
The same measure, in the same setting: to `O=C(O)C1C(C(=O)O)C2(Cl)C(Cl)=C(Cl)C1(Cl)C2(Cl)Cl` (centres undefined) belongs “inactive”.
Turning to `CC(C)(C)c1ccccc1OP(=O)(Oc1ccccc1)Oc1ccccc1`, the call was inactive.
For the compound `O=C(O)C(F)(F)C(F)(F)C(=O)O`, the result was inactive.
On the same count and under the same terms, next, `c1cc2c3c(cccc3c1)CC2`: “inactive”.
For `CO/N=C(/C(=O)OC)c1ccccc1COc1ccccc1C`, the AC50 – broadly, the midpoint of the concentration-response curve, whichever way the signal moves – was 1 µM (active).
As to `O=S(=O)(c1ccc(O)cc1)c1ccc(O)cc1`, the compound was called inactive.
For the compound `CCOc1ccc(C(C)(C)COCc2cccc(Oc3ccccc3)c2)cc1`, the half-maximal activity concentration (AC50) is 5.99 µM (active).
For the compound `O=C(O)C(F)(F)OC(F)(F)C(F)(F)OC(F)(F)C(=O)O`, the compound was called inactive.
The same measure, in the same setting: next, `c1ccc(OP(Oc2ccccc2)Oc2ccccc2)cc1`: “inactive”.
Take `O=P(Oc1ccccc1)(Oc1ccccc1)Oc1ccccc1`: the compound was called inactive.
Still for that read-out and setting: next, `OCC(F)(F)OC(F)(F)C(F)(F)OC(F)(F)C(F)(F)OC(F)(F)F`: “inactive”; `O=C(O)C=CC(F)(C(F)(F)F)C(F)(F)F`: “inactive”; `OCC(F)(F)OC(F)(F)C(F)(F)OC(F)(F)C(F)(F)OC(F)(F)CO`: “inactive”.
Consider `ClC1=C(Cl)C2(Cl)C3C(Cl)C(Cl)CC3C1(Cl)C2(Cl)Cl` (centres undefined), for which the AC50 is 4.35 µM (active).
